# Assay: qHTS profiling of the MIPE4 collection as inhibitors of Plasmodium falciparum (DD2) proliferation (Rep 2) (AID 743346)
# Settings: P. falciparum Dd2 in erythrocytes, SYBR Green DNA, 72 h; at 9.64 µM (top of the series)
# Description: Plasmodium falciparum is a virulent malarial parasite that kills 1-2 million people worldwide each year. Transmitted by mosquitoes, the sporozoite form of the parasite enters the blood stream to infect hepatocytes, where they become merozoites that infect red blood cells (erythrocytes). Within erythrocytes, merozoites begin a […] cycle of growth and division, after which the parasite is released to infect new red blood cells. Gametocytes, which form within erythrocytes as well, circulate in the bloodstream and are ingested by the mosquito, thereby completing the life cycle. To profile malarial isolates for differential chemical responses and to identify inhibitors of malarial growth, an assay that measures P. falciparum growth and replication within erythrocytes was employed. This assay uses a DNA binding fluorescent dye (SYBR Green) to detect parasite DNA following cell lysis. Because mature erythrocytes lack DNA, only Plasmodium-derived DNA is detected.
# The SYBR Green viability assay was adapted from a method described previously (Plouffe et al., 2008). For screening 3 ul culture medium was dispensed into 1536 well black clear bottom plates (Aurora Biotechnologies) using a Multidrop Combi (Thermo Fisher Scientific Inc.), 23 nL compounds in DMSO were added by a pin tool (Kalypsys), and 5 ul of erythrocytes infected with P. falciparum (0.3% parasitemia, 2.5% hematocrit final concentration) were added. The plates were incubated at 37 C in a humidified incubator in 5% CO2 for 72 h, and 2 ul lysis buffer (20 mM Tris HCl, 10 mM EDTA, 0.16% saponin, 1.6% triton X, 10X SYBR Green I supplied as 10,000X […] by Invitrogen) was added to each well. The plates were mixed for 25 sec with gentle shaking and incubated overnight at room temperature in the dark. The following morning, fluorescence intensity at 485(14) nm excitation and 535(25) nm emission wavelengths was measured on an EnVision (Perkin Elmer) plate reader. Plate reads were normalized relative to the control inhibitor (0.29 uM artemisinin) and vehicle (DMSO) wells present on each plate and then corrected by an algorithm using vehicle-only control plates at the beginning and end of the compound plate stack.
row,SMILES,"parasite growth, % of control (lower = inhibition) [%]"
1,Clc1ccc(COC(Cn2ccnc2)c2ccc(Cl)cc2Cl)c(Cl)c1 (stereo not given),19.2

# Same assay, conditions: P. falciparum Dd2 in erythrocytes, SYBR Green DNA, 72 h; at 28.5 µM
row,SMILES,"parasite growth, % of control (lower = inhibition) [%]"
1,Clc1ccc(COC(Cn2ccnc2)c2ccc(Cl)cc2Cl)c(Cl)c1 (stereo not given),12.3

# Same assay, conditions: P. falciparum Dd2 in erythrocytes, SYBR Green DNA, 72 h; at 28.5 µM unless noted
row,SMILES,"parasite growth, % of control (lower = inhibition) [%]"
1,Cc1ccc(C(=O)N(CCCN)[C@@H](c2nc3cc(Cl)ccc3c(=O)n2Cc2ccccc2)C(C)C)cc1,13.3
2,COc1nccc(-c2c(-c3ccc(F)cc3)ncn2C2CCNCC2)n1,41
3,CCOc1ccccc1N=Nc1c(C)[nH]n(-c2nc(-c3ccccc3)cs2)c1=O,82.1
4,CCNC(=O)[C@H]1O[C@@H](n2cnc3c(N)nc(NCCc4ccc(CCC(=O)O)cc4)nc32)[C@H](O)[C@H]1O,116
5,CC(=O)Nc1cccc(-n2c(=O)n(C3CC3)c(=O)c3c(Nc4ccc(I)cc4F)n(C)c(=O)c(C)c32)c1,9.44
6,FC(F)(F)c1ccc(C=Cc2nc(COc3ccc(CCCCn4ccnn4)cc3)co2)cc1,62.6
7,CNc1nc(Nc2ccc(C(=O)N3CCOCC3)cc2OC)ncc1Cl,56.9
8,O=C(O)C1=NC(C(=O)O)CC(C=CN2c3cc(O)c(OC4OC(CO)C(O)C(O)C4O)cc3CC2C(=O)O)=C1 (stereo not given),76.3
9,C[C@@H](NC(=O)c1ncnc(N)c1Cl)c1ncc(C(=O)Nc2cc(C(F)(F)F)c(Cl)cn2)s1,58.8
10,Cc1cc(C(C)Nc2ccccc2)c2nc(N3CCOCC3)cc(=O)n2c1 (stereo not given),31.1
11,COc1cc2ncnc(Nc3cc(Br)c(O)c(Br)c3)c2cc1OC,43.2
12,CCC(=O)N1CCN(c2ccc(-n3c(=O)ccc4cnc5ccc(-c6cnc7ccccc7c6)cc5c43)cc2C(F)(F)F)CC1,8.45
13,COc1ccc(-c2cc(=O)c3c(O)cc(O[C@@H]4O[C@H](CO[C@@H]5O[C@@H](C)[C@H](O)[C@@H](O)[C@@H]5O)[C@@H](O)[C@H](O)[C@@H]4O)cc3o2)cc1O,33.2
14,CCC(=C(CC)c1ccc(O)cc1)c1ccc(O)cc1,84.8
15,O=C(O)CCNc1cc(N2CCc3ccccc3CC2)nc(-c2ccccn2)n1,20.6
16,C[C@H]1O[C@@H](n2cc(F)c(=O)[nH]c2=O)[C@H](O)[C@H]1O,7.59
17,COc1cc([C@H]2Oc3cc([C@H]4Oc5cc(O)cc(O)c5C(=O)[C@H]4O)ccc3O[C@H]2CO)ccc1O,16.1
18,C=C1[C@H](n2cnc3c(=O)[nH]c(N)nc32)C[C@H](O)[C@H]1CO,34.7
19,CC(NCCc1ccc(O)cc1)C(O)c1ccc(O)cc1 (stereo not given),73.8

row,SMILES,"parasite growth, % of control (lower = inhibition) [%]"
1,CN[C@@H](C)[C@H]1[C@H](O)C[C@@]2(C)[C@@H]3CC[C@H]4C(C)(C)[C@@H](NC)CC[C@@]45C[C@@]35CC[C@]12C,12.6
2,CN(C)N=Nc1nc[nH]c1C(N)=O,87.6
3,CO[C@H]1O[C@@H]2O[C@@]3(C)CC[C@@H]4[C@@H](C)CC[C@@H]([C@H]1C)[C@@]24OO3,9.94
4,NC1(C(=O)N[C@@H](CCO)c2ccc(Cl)cc2)CCN(c2ncnc3[nH]ccc23)CC1,24.5
5,Cc1nn(Cc2ccccc2Cl)c(C)c1CN(C)CC(O)COc1ccc(Cl)cc1 (stereo not given),16.7
6,Cc1cc(OCCCS(C)(=O)=O)cc(C)c1-c1cccc(COc2ccc3c(c2)OC[C@H]3CC(=O)O)c1,61.9
7,C[C@]12CC[C@@H]3c4ccc(O)cc4CC[C@H]3[C@H]1[C@@H](O)[C@@H](O)[C@H]2O,7.28
8,N#CC(c1ccnc(NCCc2cccnc2)n1)c1nc2ccccc2s1 (stereo not given),15.5
9,C[C@@H]1[C@H](O)[C@@H](C)C=CC=CC=CC=CC=CC=CC=C[C@H](O[C@@H]2O[C@H](C)[C@H](O)[C@H](N)[C@@H]2O)C[C@@H]2O[C@](O)(C[C@@H](O)C[C@@H](O)[C@H](O)CC[C@@H](O)C[C@@H](O)CC(=O)O[C@H]1C)C[C@H](O)[C@@H]2C(=O)O,7.41
10,CN(C)S(=O)(=O)c1ccc2c(c1)C(=Cc1cc3c([nH]1)CCCC3)C(=O)N2,30
11,COc1ccc(CCN(C)CCCOc2ccc(S(=O)(=O)c3[nH]c4ccccc4c3C(C)C)cc2)cc1OC,16.3
12,CN(C)CCOc1ccc(C(=C(CCCl)c2ccccc2)c2ccccc2)cc1,19.5
13,CCCCCCCCCCCCCCCC(=O)O[C@H]1[C@@H](O)[C@@H](O)[C@@H]([C@H](NC(=O)[C@@H]2C[C@@H](CCC)CN2C)[C@H](C)Cl)O[C@@H]1SC,20.4
14,COc1cc2nccc(Oc3ccc(NC(=O)Nc4ccc(F)cc4F)c(F)c3)c2cc1OC,46.4
15,O=S(=O)(O)c1ccc2cc(N=Nc3cc(S(=O)(=O)O)c4cccnc4c3O)ccc2c1,77.8
16,C[C@]12CCC3=C4CCC(=O)C=C4CC[C@@H]3[C@H]1CC[C@@]2(O)CC#N,71
17,CN1[C@H]2CC[C@H]1CC(OC(=O)c1c[nH]c3ccccc13)C2 (stereo not given in full),19.2
18,CN[C@@H]1[C@@H](O)[C@@H](O[C@@H]2[C@@H](O)[C@H](O[C@H]3O[C@H](CN)[C@@H](O)[C@H](O)[C@@H]3O)[C@@H](N)C[C@@H]2NC(=O)[C@@H](O)CN)OC[C@]1(C)O,90.7
19,CN(C)CCN(C)C(=O)c1ccc(NC(=O)Nc2ccc(-c3nc(N4CCOCC4)c4ccn(CC(F)(F)F)c4n3)cc2)cc1,20.5
